# Experimental data taken from ChEMBL document CHEMBL3988442, “University of Dundee, Small-Polar-MMV Screening Library” (2021).
# Test system: Trypanosoma cruzi
# Experiment: Trypanosoma cruzi phosphomannomutase and mannose-1-phosphate guanylyltransferase assay
# Assay type: functional
# Design: scale not given: direction of the effect not stated beside the values
# Conditions: 10 µM
row,Structure (SMILES),Percent Effect [%]
1,CC(C)(C)c1cnc(CN2CCCC2Cn2cccn2)o1 (stereo not given),5.19
2,Cc1nc(C)c(C(=O)NCCNC(=O)Cc2ccccc2)s1,-4.36
3,CC(C)NC(=O)c1n[nH]c(-n2cnnc2)n1,1.77
4,CC(C)C1CN(C(=O)c2ccc(N3CCCC3)nc2)CCS1 (stereo not given),-0.492
5,O=C(NC1CC1)[C@@H]1CCO[C@@H]2CCN(Cc3ccsc3)C[C@H]21,-5.38
6,Cc1cc(CN(C)C2CCCN(c3cccnn3)C2)on1 (stereo not given),4.19
7,CN(Cc1ccc(F)cc1)C(=O)CN1CCOC(Cn2cncn2)C1 (stereo not given),-7.65
8,CC(C)COC(C)C(=O)NCc1cc(F)cc(F)c1 (stereo not given),1.47
9,COCCC(=O)N1CCN(C)c2ncccc2C1,-2.06
10,Cn1cc(N2CCC3(CCN(Cc4nccs4)C3)C2=O)cn1 (stereo not given),-4.2
11,O=C(CCc1nccs1)N1CCN(c2ccccc2F)CC1,8.4
12,CNC(=O)CCNC(=O)c1cccc(Cn2nc(C)cc2C)c1,5.15
13,Cc1cc(C)cc(OCCC(=O)N2CCCC(n3cncn3)C2)c1 (stereo not given),8.08
14,O=C(CSc1ccccc1Cl)NS(=O)(=O)c1ccc2c(c1)OCCO2,1.69
15,O=c1ccc(-c2cccs2)nn1CN1CCCCCC1,3.54
16,O=C(NCCOc1ncc(Cl)cc1Cl)c1ccncc1,-5.27
17,COc1cccc(OCC2CCCN(C(=O)c3cnc(C)nc3O)C2)c1 (stereo not given),5.02
18,CCc1cccc(NS(=O)(=O)c2cc3c(c(C(=O)O)c2)OCCO3)c1,-1.33
19,CC(C)S(=O)(=O)NCC1CCCN(C(=O)c2ccc3c(c2)OCCO3)C1 (stereo not given),0.196
20,Cc1cnccc1CN1C[C@@H](O)[C@H](Oc2cccc(F)c2)C1,3.36
